Screening results: PubChem, National Center for Advancing Translational Sciences (NCATS)
Sampled rows, rich in hits. Any-hit rate of the full collection: about 10%.
JMJD2A Tudor: blocks the human JMJD2A Tudor domain; O75164; Potency, µM (doses to about 114 µM), actives largely listed as inhibitors; AlphaScreen JMJD2A-Tudor / H3K4me3 peptide binding; hit rate 4.4% among 390,000; AID 504339; also: nearly all actives have a fitted effect of over 50% in size
CtBP-E1A blk: CtBP/E1A binding inhibition; AlphaScreen GST-E1A/His-CtBP binding, 1536-well; active compounds read low; activity change, % (test concentration not listed); hit rate 0.49% among 340,000; in the data active = activity change below about -65%; inconclusive = mostly about -30% to -63%
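Homogeneous bead-based format: GST-tagged E1A captured on glutathione donor beads, His-tagged CtBP on nickel acceptor beads; compounds precede bead addition by 2 h at 37 °C.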
Six1-Eya2 inh: Six1/Eya2 interaction inhibition | Q15475+O00167 | activity change, % (concentration not given with the values) | AID 651725 | hit rate 0.56% among 360,000 | AlphaScreen GST-Six1/His-Eya2 binding, biochemical; active compounds read low; in the data active = activity change below about -65%; inconclusive = mostly about -30% to -63%
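Compounds are tested against tagged Six1 and Eya2 proteins bridged by glutathione donor and nickel acceptor beads; after a one-hour incubation at 37 °C without light, AlphaScreen emission is recorded.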
HP1b chromo inh: HP1-beta chromodomain-methylated histone interaction inhibition. P83916. AlphaScreen HP1-beta / biotin-H3K9me3 peptide binding. Potency, µM (highest dose often 114 µM), hits mostly inhibitors. hit rate 0.56% among 390,000; also: nearly all actives have a fitted effect of over 70% in size
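Compound inhibition of the preformed complex between 50 nM HP1-beta and 50 nM biotinylated H3K9me3 peptide was read by AlphaScreen. Buffer was PBS pH 7.4 with 0.01% Tween-20. Incubations ran 30 min at room temperature, with 10 ug/mL donor/acceptor beads.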
G9a block: G9a (human) methyltransferase inhibition. Q96KQ7. G9a H3K9 monomethylation, AlphaScreen, 2 h. Potency, µM (highest dose often 102 µM), most hits filed as inhibitors. hit rate 8.8% among 350,000. AID 504332; also: nearly all actives have a fitted effect of over 75% in size
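AlphaScreen read-out: biotin-H3K9 peptide (500 nM) methylation by 20 nM enzyme with 20 uM SAM, 2 h at room temperature after 15 min compound preincubation; anti-monomethyl H3K9 antibody plus donor/acceptor beads, 10 min dark.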
BAZ2B inh: BAZ2B (human) inhibition; Q9UIF8; AlphaScreen BAZ2B-H3K14Ac peptide displacement; Potency, µM (series often up to 114 µM), actives largely listed as inhibitors; hit rate 4.4% among 360,000; also: nearly all actives have a fitted effect of over 60% in size
Target sequence (Q9UIF8 whole entry, looked up): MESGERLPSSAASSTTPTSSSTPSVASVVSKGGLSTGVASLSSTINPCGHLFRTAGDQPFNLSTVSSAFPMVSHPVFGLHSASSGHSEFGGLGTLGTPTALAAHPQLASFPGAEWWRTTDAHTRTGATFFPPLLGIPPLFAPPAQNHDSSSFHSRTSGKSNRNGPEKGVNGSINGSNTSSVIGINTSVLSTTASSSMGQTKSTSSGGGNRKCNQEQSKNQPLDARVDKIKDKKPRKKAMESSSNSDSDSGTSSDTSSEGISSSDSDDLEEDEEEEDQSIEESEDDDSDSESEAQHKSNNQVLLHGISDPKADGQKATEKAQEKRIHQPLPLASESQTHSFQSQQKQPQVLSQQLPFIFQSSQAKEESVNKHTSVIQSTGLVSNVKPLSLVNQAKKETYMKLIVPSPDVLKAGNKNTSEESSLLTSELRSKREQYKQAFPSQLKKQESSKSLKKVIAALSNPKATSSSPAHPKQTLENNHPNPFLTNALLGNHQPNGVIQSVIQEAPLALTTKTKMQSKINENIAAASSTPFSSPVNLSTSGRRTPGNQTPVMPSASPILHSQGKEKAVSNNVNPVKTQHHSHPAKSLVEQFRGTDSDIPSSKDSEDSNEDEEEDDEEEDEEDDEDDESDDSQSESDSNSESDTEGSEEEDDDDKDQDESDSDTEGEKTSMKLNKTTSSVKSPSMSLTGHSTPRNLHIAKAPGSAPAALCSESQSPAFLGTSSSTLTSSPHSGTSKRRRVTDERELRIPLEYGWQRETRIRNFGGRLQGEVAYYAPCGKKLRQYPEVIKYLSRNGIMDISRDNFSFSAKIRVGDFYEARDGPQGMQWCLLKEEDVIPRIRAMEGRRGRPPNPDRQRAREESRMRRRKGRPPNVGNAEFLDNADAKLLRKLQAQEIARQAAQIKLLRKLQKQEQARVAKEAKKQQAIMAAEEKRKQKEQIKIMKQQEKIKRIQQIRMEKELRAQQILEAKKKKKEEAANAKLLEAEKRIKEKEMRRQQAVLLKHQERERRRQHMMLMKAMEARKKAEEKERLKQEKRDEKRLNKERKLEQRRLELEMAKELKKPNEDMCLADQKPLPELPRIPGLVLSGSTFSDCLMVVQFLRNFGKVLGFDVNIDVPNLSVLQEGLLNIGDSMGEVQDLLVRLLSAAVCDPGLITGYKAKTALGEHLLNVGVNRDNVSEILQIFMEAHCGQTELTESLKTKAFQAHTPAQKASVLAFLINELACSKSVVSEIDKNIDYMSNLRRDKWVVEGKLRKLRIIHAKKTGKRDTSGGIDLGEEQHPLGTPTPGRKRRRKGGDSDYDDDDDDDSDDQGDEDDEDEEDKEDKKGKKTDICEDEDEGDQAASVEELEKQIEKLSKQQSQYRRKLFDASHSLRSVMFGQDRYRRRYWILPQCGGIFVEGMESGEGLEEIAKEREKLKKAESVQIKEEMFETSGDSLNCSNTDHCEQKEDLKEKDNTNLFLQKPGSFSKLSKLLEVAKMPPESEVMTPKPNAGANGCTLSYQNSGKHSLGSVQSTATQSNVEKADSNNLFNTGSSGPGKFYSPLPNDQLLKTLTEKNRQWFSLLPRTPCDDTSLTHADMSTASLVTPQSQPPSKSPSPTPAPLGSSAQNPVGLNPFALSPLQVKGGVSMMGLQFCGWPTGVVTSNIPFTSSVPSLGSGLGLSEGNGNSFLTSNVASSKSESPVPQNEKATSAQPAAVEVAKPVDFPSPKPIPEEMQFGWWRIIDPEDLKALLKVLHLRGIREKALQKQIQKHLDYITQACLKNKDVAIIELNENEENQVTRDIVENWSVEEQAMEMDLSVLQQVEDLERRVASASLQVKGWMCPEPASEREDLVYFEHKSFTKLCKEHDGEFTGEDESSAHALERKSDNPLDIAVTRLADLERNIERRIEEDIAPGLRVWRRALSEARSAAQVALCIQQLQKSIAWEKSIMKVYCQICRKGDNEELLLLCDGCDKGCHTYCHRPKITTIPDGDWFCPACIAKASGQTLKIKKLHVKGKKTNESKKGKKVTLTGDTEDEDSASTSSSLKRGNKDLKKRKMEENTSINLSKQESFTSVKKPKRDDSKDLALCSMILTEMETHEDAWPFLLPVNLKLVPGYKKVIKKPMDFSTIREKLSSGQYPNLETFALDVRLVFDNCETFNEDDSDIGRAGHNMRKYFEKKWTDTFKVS
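BAZ2B 50 nM plus b-H3(5-23)K14Ac 50 nM, PBS pH 7.4/0.01% Tween-20, 30 min RT; compound added (max 110 uM), 30 min RT; streptavidin donor/Ni-chelate acceptor beads 10 ug/mL final, 20 min dark; AlphaScreen read.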
Large screens that a line does not name were inactive. Unless noted, calls follow the shape of the dose curve; as a rule, active = well fitted inhibition curve with a large enough effect; inconclusive = small, poorly fitted or top-dose-only effect; inactive = no such curve, though single readings can be large or run the other way.

Cc1cc(Cl)cc(Cl)c1OCCN1CCCC1	JMJD2A Tudor 50µM, HP1b chromo inh inconclusive, G9a block 50µM
Cc1cccnc1NC(=O)c1ccc2c(c1)OCO2	none
COc1ccc(C2CC(=O)c3cc(-c4nc(-c5cccc([N+](=O)[O-])c5)cs4)c(=O)n(-c4cc(C)cc(C)c4)c3C2)cc1 (stereo not given)	none (no result: CtBP-E1A blk, Six1-Eya2 inh)
COC(=O)CNC(=S)NC(=O)c1ccc(C(C)(C)C)cc1	G9a block 18µM (no result: CtBP-E1A blk)
CC(=O)Nc1sc2c(c1C(c1ccccc1)N1CCOCC1)CCCC2 (stereo not given)	none
COc1ccccc1Nc1nn2c(=O)c3ccc(C(=O)NCCc4ccccc4)cc3nc2s1	G9a block inconclusive, BAZ2B inh inconclusive (no result: CtBP-E1A blk, Six1-Eya2 inh)
COc1cc2c(cc1/C=C/C(=O)O)OC(C)C2 (stereo not given)	none
CC(=O)Nc1ccc(-n2c(CCC(=O)O)ccc2-c2ccc(Br)cc2)cc1	G9a block inconclusive, BAZ2B inh inconclusive (no result: CtBP-E1A blk, Six1-Eya2 inh)
COc1ccc(N=c2cc(-c3ccc(O)cc3)oc3ccccc23)cc1	JMJD2A Tudor 35µM, Six1-Eya2 inh inconclusive, HP1b chromo inh inconclusive, G9a block inconclusive, BAZ2B inh 45µM
COC(=O)c1nnn(CC(=O)Nc2ccc(Br)c(C)c2)c1N	none (no result: CtBP-E1A blk, Six1-Eya2 inh)
CCC(=O)NC(c1ccc(Cl)cc1Cl)c1ccc2cccnc2c1O (stereo not given)	CtBP-E1A blk inconclusive, Six1-Eya2 inh -80
COc1ccc(NCC(=O)n2c(C)c(C)c3ccccc32)cc1	G9a block 10µM
COc1ccc(-c2cc(C)no2)cc1S(=O)(=O)NCc1ccco1	G9a block inconclusive (no result: CtBP-E1A blk, Six1-Eya2 inh)
Cc1[nH]c2ccccc2c1C(c1ccccn1)N1CCC(C)CC1 (stereo not given)	G9a block inconclusive
CCOC(=O)CNC(=O)c1sc2nc(C)cc(C)c2c1N	G9a block 50µM
Cc1cc2cc(CNC(=O)c3ccc(S(=O)(=O)N4CCCCC4)cc3)ccc2n1C	G9a block 50µM
COC(=O)c1ccc(C2C(C(=O)c3ccco3)=C(O)C(=O)N2CC2CCCO2)cc1 (stereo not given)	G9a block 45µM
O=C(/C=C/c1ccc[nH]1)c1ccccc1	JMJD2A Tudor 18µM, G9a block inconclusive, BAZ2B inh inconclusive
O=C(C1=C(O)C(=O)N(CC2CCCO2)C1c1ccccc1[N+](=O)[O-])c1ccco1 (stereo not given)	G9a block 35µM
C=CCNc1nc(Nc2ccc([N+](=O)[O-])cc2)nc(N2CCCC2)n1	JMJD2A Tudor inconclusive
CN(C)c1ccc(N=Nc2ccccc2Br)cc1	JMJD2A Tudor 10µM, CtBP-E1A blk -89.9, Six1-Eya2 inh -86.6, HP1b chromo inh 5.01µM, G9a block 3.55µM, BAZ2B inh 4.47µM
CC1CC(C)CN(S(=O)(=O)c2ccc3c(c2)CCN3C(=O)CCC(=O)O)C1 (stereo not given)	none (no result: G9a block)
O=C(O)CSc1sc(=S)sc1SCC(=O)O	JMJD2A Tudor inconclusive, G9a block 45µM
CCOc1ccccc1-c1nnc2n1N=C(c1cccc(OC)c1)CS2	none (no result: CtBP-E1A blk, Six1-Eya2 inh, HP1b chromo inh, G9a block, BAZ2B inh)
C/C(=N\NC(=O)C(C)Oc1ccc([N+](=O)[O-])cc1)c1ccccn1 (stereo not given)	JMJD2A Tudor 56µM, CtBP-E1A blk -94, Six1-Eya2 inh -88, BAZ2B inh 25µM
Cc1ccc(CNC(=O)CSc2ccc(-c3ccco3)nn2)cc1	G9a block inconclusive
O=C(O)CSc1ccc(Oc2ccc(SCC(=O)O)cc2)cc1	none (no result: G9a block)
CC(=O)c1ccc(OCCCC(=O)n2nnc3ccccc32)cc1	JMJD2A Tudor 79µM
O=C(COC(=O)Cc1c(F)cccc1Cl)Nc1ccc2[nH]c(=O)[nH]c2c1	none (no result: G9a block, BAZ2B inh)
CCOC(=O)C1CCN(C(=O)Cn2cnc3sc(C)c(S(=O)(=O)N4CCCCC4)c3c2=O)CC1	G9a block 50µM
COc1ccc(CNC(=O)C2CCN(c3nc4ccccc4[nH]3)CC2)cc1OC	none (no result: CtBP-E1A blk, Six1-Eya2 inh)
N#Cc1c(N)nc2c(c1-c1cccs1)CCCC2	none (no result: CtBP-E1A blk)
O=C(c1ccoc1)N1CCCC(Nc2ccc(F)c(F)c2)C1 (stereo not given)	none
COc1cccc(C(=O)N2CCN(Cc3ccc4c(c3)OCO4)CC2)c1OC	JMJD2A Tudor 7.9µM, G9a block inconclusive, BAZ2B inh 79µM
CC(C)c1ccc(NC2CCCN(C(=O)c3ccccc3-c3ncc[nH]3)C2)cc1 (stereo not given)	JMJD2A Tudor inconclusive, G9a block 44.7µM, BAZ2B inh 56.2µM
Cc1cc(Cl)ccc1N=c1ssnc1Cl	JMJD2A Tudor 79µM, HP1b chromo inh 22µM, G9a block 1.8µM, BAZ2B inh 8.9µM
O=C(CSc1nc2ncc(Br)cc2[nH]1)c1cccc([N+](=O)[O-])c1	G9a block 44.7µM
CCOc1cc(CNc2cccc3ccccc23)cc(Br)c1OCC(=O)NC(C)(C)C	none
Cc1ccc(Nc2nc(-c3sc(N)nc3C)cs2)cc1	JMJD2A Tudor 50µM, HP1b chromo inh inconclusive, BAZ2B inh 40µM (no result: CtBP-E1A blk, G9a block)
Cc1cccc(N/N=C2/COC(C)(C)CC2=O)c1	G9a block 79µM, BAZ2B inh inconclusive (no result: CtBP-E1A blk)
CCOC(=O)c1ccc(Nc2nc3ccc(C(=O)c4ccccc4)cc3n3c(C)nnc23)cc1	none (no result: CtBP-E1A blk, Six1-Eya2 inh)
Cc1cc(O)c2c(c1)OC1(C)CCC3C(C)(C)CCCC34COC2C14 (stereo not given)	none (no result: JMJD2A Tudor, CtBP-E1A blk, Six1-Eya2 inh, HP1b chromo inh, BAZ2B inh)
CN(Cc1nccs1)c1ncnc2ccc(-c3ccc4c(c3)OCO4)cc12	JMJD2A Tudor 79µM (no result: CtBP-E1A blk, Six1-Eya2 inh, HP1b chromo inh, G9a block, BAZ2B inh)
O=C(Nc1ccc2[nH]c(=S)sc2c1)Nc1ccccc1F	Six1-Eya2 inh inconclusive, G9a block 44.7µM, BAZ2B inh inconclusive (no result: CtBP-E1A blk)
COc1cccc(N2CCN(C(=O)c3ccccc3SCC(=O)NCc3ccco3)CC2)c1	none (no result: CtBP-E1A blk)
CCO/C(C)=C1\C(=O)Nc2ccccc21	G9a block 50µM
O=C(Nc1nc(=O)c2ccccc2s1)c1ccccc1	G9a block inconclusive
CC(=O)Nc1ccc(Nc2nc(-c3sc(C)nc3C)cs2)cc1	G9a block inconclusive, BAZ2B inh inconclusive
CC1=C(c2ccc(C(C)C)cc2)S(=O)(=O)N=C1N1CCN(C(=O)c2ccco2)CC1	JMJD2A Tudor 45µM
CCCCCC(=O)Nc1ccc(C(=O)COC(=O)c2ccccn2)cc1	G9a block 50µM
COc1ccc(NC2CCCN(C(=O)CCn3cccn3)C2)cc1 (stereo not given)	none
O=C1/C(=C/c2ccc3c(c2)OCO3)SC(=S)N1CCC(=O)N(CCO)c1ccccc1	none (no result: JMJD2A Tudor, HP1b chromo inh, G9a block, BAZ2B inh)
O=C(N/N=C1/CC2C=CCC12)c1cccs1 (stereo not given)	none
